Inconclusive results are not listed. Unmarked numbers belong to inactive results. Calls come from the whole dose curve; as a rule, active = well fitted inhibition curve with a large enough effect; inconclusive = small, poorly fitted or top-dose-only effect, or effect the other way; inactive = flat fitted curve, though single readings scatter.
biological target: ATP-dependent 6-phosphofructokinase (Trypanosoma brucei brucei) (UniProt O15648); assay: qHTS Assay to Find Inhibitors of T. brucei phosphofructokinase: hit validation (AID 492961);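 note: luminescence reports ADP formed as PFK phosphorylates fructose-6-phosphate with ATP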; conditions: T. brucei PFK, ADP-Glo luminescence; series mostly up to 51.4 µM; activity change, negative = inhibition: at the top concentration
Sequence (O15648 whole entry, looked up): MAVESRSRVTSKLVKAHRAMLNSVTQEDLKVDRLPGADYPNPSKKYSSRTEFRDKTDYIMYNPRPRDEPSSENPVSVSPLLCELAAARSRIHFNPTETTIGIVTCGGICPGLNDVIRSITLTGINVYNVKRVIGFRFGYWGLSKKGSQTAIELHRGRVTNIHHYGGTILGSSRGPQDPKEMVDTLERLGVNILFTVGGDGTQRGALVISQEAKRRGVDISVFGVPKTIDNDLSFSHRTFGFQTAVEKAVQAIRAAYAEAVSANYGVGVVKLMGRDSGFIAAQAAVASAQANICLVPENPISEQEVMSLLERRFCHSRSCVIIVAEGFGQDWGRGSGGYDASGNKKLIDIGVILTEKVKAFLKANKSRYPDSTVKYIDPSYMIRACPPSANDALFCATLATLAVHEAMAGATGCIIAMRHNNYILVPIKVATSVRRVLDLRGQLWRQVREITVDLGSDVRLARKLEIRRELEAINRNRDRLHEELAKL
Procedure, shortened: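 Reaction: 0.1 M triethanolamine pH 8.0, 5 mM MgCl2, F6P 0.5 mM, ATP 0.1 mM, PFK 1.25 nM, 45 min RT. Read-out: ADP-Glo luminescence. Analysis: concentration-response fits, classed by r2 and efficacy.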
% is set by controls: 0 for no effect and ±100 for the full control effect.

SMILES	activity change, negative = inhibition
C[C@H](O)C(=O)Nc1c(I)c(C(=O)NC(CO)CO)c(I)c(C(=O)NC(CO)CO)c1I	0.63% [at 24.3 µM]
CC[N+](CC)(CCNC(=O)C(=O)NCC[N+](CC)(CC)Cc1ccccc1Cl)Cc1ccccc1Cl	-1.37%
CCCCC1=NC2(CCCC2)C(=O)N1Cc1ccc(-c2ccccc2-c2nn[nH]n2)cc1	-1.97%
CN1CCN(C(c2ccccc2)c2ccccc2)CC1	-2.11% [at 24.3 µM]
CCCCCCCCCCCCCCCC[N+](C)(C)CCN(Cc1ccc(OC)cc1)c1ncccn1	13.7% [at 24.3 µM]
CC(C)(C(=O)c1cccnc1)c1cccnc1	-1.13% [at 24.3 µM]
Clc1ccc2c(c1)CCc1cccnc1C2=C1CCNCC1	-0.598%
CCCOC(C(=O)OC1CCN(C)CC1)(c1ccccc1)c1ccccc1	5.65%
COCc1c(C(C)C)nc(C(C)C)c(/C=C/[C@@H](O)C[C@@H](O)CC(=O)O)c1-c1ccc(F)cc1	-0.192%
CCOC(=O)COc1ccc2c(C)c(CCN(CC)CC)c(=O)oc2c1Cl	1.2%
NC(CO)(CO)CO	2.11%
NC(=O)C(=O)N/N=C/c1ccc([N+](=O)[O-])o1	2.4%
O=c1c(-c2ccccc2)c1-c1ccccc1	-7.7%
CC(=O)Oc1ccc(C(=C2CCCCC2)c2ccc(OC(C)=O)cc2)cc1	3.65%
OC(CCN1CCCCC1)(c1ccccc1)c1ccccc1	-0.846%
CC(=O)Nc1c(I)cc(I)c(C(=O)O)c1I	0.612%
CN1CCN(CCCN2c3ccccc3Sc3ccc(S(=O)(=O)N(C)C)cc32)CC1	-4.24% [at 24.3 µM]
CC(=O)c1ccc2c(c1)N(CCCN1CCC(CCO)CC1)c1ccccc1S2	-3.37% [at 24.3 µM]
NCCC(O)(P(=O)(O)O)P(=O)(O)O	-4%
O=S1(=O)c2cccc3cccc(c23)N1CCCN1CCN(c2ccc(F)cc2)CC1	-1.05%
CN=C(NC#N)NCCSCc1csc(N=C(N)N)n1	8.1%
